# Tau ThT inhib – inhibitors of human tau fibril formation, thioflavin T binding; P10636; recombinant tau K18 P301L, heparin-induced fibrillization, ThT fluorescence; Potency, µM (highest dose often 57.4 µM), for the others: top-dose activity, negative = inhibition, usual class: inhibitors; 2.1% of 270,000 active; AID 1460; note: potency is the fitted concentration of half-maximal effect; nearly all actives have a fitted effect of over 55% in size
# Target sequence (P10636 561-689 P618L limits assumed): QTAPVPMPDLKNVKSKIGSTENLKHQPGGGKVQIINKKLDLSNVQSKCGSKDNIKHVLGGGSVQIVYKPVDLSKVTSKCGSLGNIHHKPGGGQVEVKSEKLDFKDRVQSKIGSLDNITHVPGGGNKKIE
#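 Heparin-induced (20 uM) aggregation of recombinant human K18 P301L tau, 15 uM unlabeled with 0.24 uM labeled, pH 7 acetate buffer, 6 hr at 37 C with compound. Fibrils quantified by 30 uM ThT fluorescence after 1 hr ambient incubation.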
# G9a inh – inhibitors of human histone lysine methyltransferase G9a; Q96KQ7; G9a H3K9 monomethylation, AlphaScreen, 2 h; Potency, µM (titrated, usually from 102 µM), for inactives: at the top dose activity, negative = inhibition, actives largely listed as inhibitors; 8.8% of 350,000 active; AID 504332; note: potency is the fitted concentration of half-maximal effect; nearly all actives have a fitted effect of over 75% in size
# Target sequence (Q96KQ7 913-1193 limits assumed): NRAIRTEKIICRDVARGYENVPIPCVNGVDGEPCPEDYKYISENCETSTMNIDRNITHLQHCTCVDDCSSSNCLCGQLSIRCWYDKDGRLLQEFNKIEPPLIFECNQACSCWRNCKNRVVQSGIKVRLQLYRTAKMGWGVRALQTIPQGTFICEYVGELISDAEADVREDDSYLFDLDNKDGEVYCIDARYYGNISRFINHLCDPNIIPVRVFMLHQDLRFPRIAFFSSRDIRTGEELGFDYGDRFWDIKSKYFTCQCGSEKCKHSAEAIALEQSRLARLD
#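 Signal arises when biotinylated H3K9 peptide, once monomethylated, bridges streptavidin donor and antibody-captured acceptor beads. Enzyme at 20 nM was preincubated 15 min with test compounds; peptide 500 nM and SAM 20 uM then reacted for 2 h.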
# Tau fibril FP – tau fibrillization inhibition (FP) | Potency, µM (doses to about 57.7 µM), for inactives: top-dose activity, negative = inhibition, usual class: inhibitors | K18 P301L tau heparin fibrillization, Alexa594 FP, 6 h | AID 1468 | P10636 | 0.39% of 280,000 active; note: potency is the fitted concentration of half-maximal effect; nearly all actives have a fitted effect of over 55% in size
#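 Read-out: fluorescence polarization of Alexa 594-labeled tau (0.24 uM), 555 nm excitation, 632 nm emission. Mixtures held 15 uM unlabeled K18 P301L, compound and 20 uM heparin, pH 7 acetate buffer, incubated 6 hr at 37 C.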
# Sfp PPTase inh – inhibitors of Bacillus subtilis Sfp phosphopantetheinyl transferase; Potency, µM, for the others: largest response in the series, negative = inhibition, most hits filed as inhibitors; 3.5% of 310,000 active; Biochemical Sfp PPTase activity, qHTS; Q9F4F7;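 note: the enzyme is Sfp with the accession as filed and its product quenches rhodamine fluorescence; potency is the fitted concentration of half-maximal effect; 0% = enzyme reaction without inhibitor and -100% = no enzyme wells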
#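 Sfp 15 nM + cpd, 15 min RT; start w/ rhodamine-CoA 5 uM, BHQ-2-YbbR 12.5 uM (final); 50 mM Hepes pH 7.6, 10 mM MgCl2, 0.01% NP-40, 0.01% BSA; read 525/598 nm at 0 and 30 min.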
# Tau fluor cs – counter-screen for tau fibril formation inhibitors. tau K18 P301L (four-repeat tau fragment) Alexa594 fluorescence, heparin fibrillization. 0.93% of 280,000 active. Potency, µM (series often up to 57.7 µM), without a hit: top-dose activity change, negative = decrease; note: potency is the fitted concentration of half-maximal effect; nearly all actives have a fitted effect of over 55% in size
#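 Human K18 P301L tau (15 uM unlabeled plus 0.24 uM Alexa 594-labeled, final) in 100 mM sodium acetate pH 7 was mixed with compound and 20 uM heparin and incubated 6 hr at 37 C.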
# FBPA coupling cs – counter-screen for Giardia aldolase inhibitors: coupling enzyme system | coupling enzyme system counterscreen, AmpLite Red fluorescence | 0.67% of 290,000 active | AID 2472 | activity change, negative = inhibition, % at 58.2 µM, hits read low; in the data active = activity change below about -30%
#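 Activity here indicates interference with the coupling reaction, not aldolase inhibition. Compounds at 57.5 uM final met coupling enzymes for 10 min at RT; substrate and AmpLite Red detection followed, with a 525/598 nm fluorescence read after 20 min.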
# Starred values were filed as active, the others as inactive; ? = inconclusive; nt = no result shown; [ ] = dose if it differs, or a comment. Compounds with a hit are over-represented: about 11% of the library has one in this group of screens. Unless noted, calls come from the whole dose curve; as a rule, active = well fitted curve in the direction sought with a large enough effect; inconclusive = small, poorly fitted or top-dose-only effect, or another doubt; inactive = no such curve, though single readings can be large; an effect the other way counts as inactive or inconclusive. Unless noted, % is set by controls: 0 for no effect and ±100 for the full control effect.
SMILES,Tau ThT inhib,G9a inh,Tau fibril FP,Sfp PPTase inh,Tau fluor cs,FBPA coupling cs
O=C1C2C(C(=O)N1/N=C/c1cc([N+](=O)[O-])c(O)cc1O)C1C=CC2C12CC2 (stereo not given),?,56.2µM*,-12.1%,?,-14.1%,7.3
CC(=O)N1CCc2c(sc3c2c(=O)n(-c2ccccc2C)c(=O)n3CC(=O)c2ccccc2)C1,-9.8%,16.4%[59 µM],-3.6%,nt,-14.6%,nt
CN(C)c1ccc(CN2CCC(C(N)=O)CC2)cc1,-7.9%,14.1µM*,0.9%,18.8%,-0.9%,2.3
O=C(Nc1cccc(S(=O)(=O)N2CCOCC2)c1)c1cn(-c2ccccc2)nc1-c1ccc(F)cc1,-3.7%,2.9%[59 µM],?,28.0%,-29.7%,-0.9
COc1ccc(N2CCN(C(=O)c3ccc(CS(=O)(=O)c4ccc(OC)cc4)o3)CC2)cc1,?,39.8µM*,9.8%,3.3%,-23.0%,-3.2
CCOC(=O)CN1C(c2ccc(O)cc2)Nc2ccc(Br)cc2C1c1ccccc1 (stereo not given),?,16.0%[59 µM],?,15.3%,7.08µM*[quencher],-0.7
CCCCN1CCCc2cc(CN(CCCN3CCOCC3)C(=O)Nc3ccc(OCC)cc3)ccc21,?,?,-6.8%,nt,?,nt
Cc1cccc(OCC(=O)Nc2ccc3c(c2)nc(CCNC(=O)c2ccco2)n3C)c1,-14.0%,-6.1%[59 µM],2.4%,nt,-3.2%,nt
CC1CN(CCOCCSc2ccc(Cl)cc2)CC(C)O1 (stereo not given),nt,?,nt,-25.0%,nt,0.4
CCCCCCc1ccc(-c2ncc(N)cn2)cc1,-19.9%,4.3%[59 µM],7.5%,24.1%,14.1µM*[quencher],0.5
Nn1c(-c2cccc(Br)c2)n[nH]c1=S,-7.7%,2.24µM*,3.1%,?,4.6%,-0.1
CN=c1scc(-c2ccco2)n1/N=C/c1ccc(O)c(O)c1,7.08µM*,11.2µM*,?,50.1µM*,15.8µM*[quencher],-11.6
Nc1cccc2nc3ccccc3cc12,-17.3%,-20.3%[59 µM],-10.1%,1.1%,-8.7%,0.3
O=c1c2ccccc2[nH]c2ccc(O)cc12,nt,39.8µM*,nt,-24.8%,nt,-9.9
CCCNC(=O)C1CCC(Cn2c(=O)c3sccc3n(CC(=O)NCc3ccccc3)c2=O)CC1 (stereo not given),-1.8%,8.4%[59 µM],-7.5%,nt,4.3%,nt
O=C(O)c1ccccc1C(=O)Nc1ccc(-n2ccc(C(F)(F)F)n2)cc1,-3.0%,79.4µM*,2.0%,20.3%,-5.8%,6.2
COc1ccc(OC)c(CN2CCN(S(=O)(=O)c3ccc(NC(C)=O)cc3)CC2)c1,-2.0%,11.2µM*,-1.6%,56.2µM*,-0.6%,2.3
N=C(N)SCP(=O)(c1ccccc1)c1ccccc1,?,6.9%[12.7 µM],?,-4.5%,-3.2%,3.0
O=C(CCS(=O)(=O)c1cc2c(cc1Cl)NC(=O)CO2)NCCc1ccc(Cl)cc1,?,0.5%[59 µM],5.3%,nt,-13.8%,nt
C/C=C(\C)C(=O)Nc1cccc(C2=NOC3(C2)C[C@H](C(N)=O)N(C(=O)c2cc([N+](=O)[O-])cc([N+](=O)[O-])c2)C3)c1 (stereo not given in full),-10.2%,-7.0%[59 µM],5.6%,7.6%,-14.4%,-4.4
Cc1c(O)ccc(-c2[nH]ncc2-c2nc3ccccc3s2)c1O,-18.2%,11.8%[12.7 µM],-2.6%,-2.5%,?,-2.3
S=c1[nH]nc(-c2ccncc2)n1CC1CCCO1 (stereo not given),-2.4%,?,2.5%,?,-0.7%,-2.1
Cc1cccc(C)c1NC(=O)CCn1cnc2ccccc2c1=O,-2.3%,37.5%[12.7 µM],-0.3%,19.4%,-1.8%,2.0
c1ccc(-n2nc3c(ccc4cnnc43)[nH]2)cc1,-9.9%,17.8µM*,-3.1%,-10.0%,-7.4%,-21.1
Oc1c(Br)cc(Cl)cc1C=Nc1ccc(N2CCOCC2)cc1,15.8µM*,?,-18.3%,-5.1%,-18.4%,-8.4
SMILES,Tau ThT inhib,G9a inh,Tau fibril FP,Sfp PPTase inh,Tau fluor cs,FBPA coupling cs
CCOC(=O)C1=C(COC(=O)CCOc2ccccc2C)NC(=O)NC1C (stereo not given),nt,20.5%[2.33 µM],nt,nt,nt,nt
Cc1cc(C2C(C#N)=C(N)Oc3n[nH]c(C)c32)c(C)s1 (stereo not given),?,-12.6%[0.501 µM],-5.3%,-18.1%,-19.6%,nt
O=C(CN1CCCc2ccccc21)Nc1cc(S(=O)(=O)N2CCCC2)ccc1Cl,nt,25.1µM*,nt,nt,nt,nt
O=C(CC(=O)NN=C1CCCCCC1)NCc1cccnc1,0.0%,-3.3%,1.6%,14.0%,4.8%,0.5
Cn1c(CCNS(=O)(=O)c2ccccc2)nnc1SCc1cccnc1,nt,-5.3%,nt,3.6%,nt,2.5
CCc1ccccc1Nc1sc(C(=O)c2ccccc2)c(N)c1S(=O)(=O)c1ccccc1,7.4%,-50.2%[59 µM],-8.6%,nt,-9.8%,nt

# Screens deposited in PubChem by National Center for Advancing Translational Sciences (NCATS).
